# Screens (PubChem)
# CF NFkB inh = cystic fibrosis NF-kB activation inhibition. KKLEB NF-kB-GFP reporter, PAF-induced, GFP fluorescence overnight. 0.86% of 360,000 active. inhibition, % at 5 µM;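 active means at least 50% inhibition at 5 µM, scaled per plate between neutral and stimulator controls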;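 further: PAF is a Pseudomonas aeruginosa culture filtrate used as stimulus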
# HIF-2a block = blocks HIF-2a reporter activity. 786-0 RCC cells HIF-2a reporter, luciferase luminescence, overnight. inhibition, % at 18.8 µM. 0.72% of 360,000 active. AID 624352;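 active means inhibition of the luminescence signal of 40% or more relative to plate controls, in a single-dose primary screen at 18.75 µM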
# TWEAK Fn14 block = inhibitors of TWEAK-Fn14 interaction signaling | AID 1159606 | 2% of 360,000 active | inhibition, % at 10 µM | TWEAK-stimulated Fn14 reporter cells, luciferase luminescence, 8 h; in the data active means inhibition above about 50%
# TROY signal inh = blocks TROY-dependent signaling in reporter cells; Q293 LMP1-TROYcd NF-kB luciferase reporter, 4 h; inhibition, % at 10 µM; 0.98% of 360,000 active; AID 1347056;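 active means compounds whose plate-normalised and pattern-corrected inhibition of the luciferase reporter signal at the single screening dose is 50% or more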
# Peg3 prom inh = inhibitors of Peg3 promoter. 1.7% of 360,000 active. HeLa PEG-Prom luciferase reporter, luminescence, overnight. inhibition, % at 20 µM;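 active means inhibition of at least 50% at 20 µM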
# KKLEB tox = CF airway cell cytotoxicity counter-screen | KKLEB CF airway cells viability, ATPlite luminescence, overnight; active compounds read low; cells stimulated with P. aeruginosa culture filtrate | activity change (cytotoxicity), % at 5 µM | 0.36% of 360,000 active | AID 602141;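 active means corrected activity change at or below -50% at 5 µM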
# Numbers stand for hits; n = inactive; x = no result shown. A selection: hits, their analogues and other compounds. The true share with any hit is near 4%.
SMILES,CF NFkB inh,HIF-2a block,TWEAK Fn14 block,TROY signal inh,Peg3 prom inh,KKLEB tox
COc1ccc(-c2cc(=O)c3c(O)cc(O)cc3o2)cc1,68,n,n,n,n,n
CC(C)C(C)NC(=O)COc1ccc(Sc2ccc(OCC(=O)NC(C)C(C)C)cc2)cc1 (stereo not drawn),n,n,66.2,n,n,n
O=c1cc(-c2ccc(O)c(O)c2)oc2cc(O)cc(O)c12,n,n,64,n,n,n
Cc1c(Cc2ccccc2)sc(/N=C/c2ccc3ccccc3c2)c1C(N)=O,n,n,60,n,n,n
NS(=O)(=O)c1ccc(Cc2ncc(C(F)(F)F)cc2Cl)s1,n,n,n,n,n,n
Cn1cc(-c2csc(C(O)c3ccc(F)cc3)n2)cn1 (stereo not drawn),n,n,n,n,n,n
CCOC(=O)[C@]12CCC=C1N(Cc1cccc3ccccc13)C(=O)[C@H](CC(=O)NCCC(C)C)C2,x,n,n,n,x,x
COc1ccc(NS(=O)(=O)c2cccc(NC(=O)CCC(=O)c3ccc(Cl)cc3)c2)cc1,n,n,75,n,n,n
Cc1nc2ccccc2n1/N=C/c1ccc([N+](=O)[O-])s1,n,n,70.4,n,n,n
O=C(OCc1ccccc1)c1cccc(-c2nnc(-c3ccccc3)o2)c1,n,n,n,n,n,n
Cc1ccc2c(c1)COc1c3ccc(C(=O)NCC4CC4)cc3nn1-2,n,n,n,n,n,n
O=C(OCC(=O)N1CCCC1=O)C1CCN(S(=O)(=O)c2ccc(Cl)c(C(F)(F)F)c2)CC1,n,n,n,n,n,n
CCOC(=O)C1=C(O)c2ccccc2C(=O)/C1=C\c1ccc(C)cc1,n,n,n,n,75,n
OCCN1CCN(C(=S)Nc2cccc(C(F)(F)F)c2)CC1,n,n,n,n,n,n
COc1cccc(NC(=O)CN(C)C(=O)CCNC(=O)c2ccccc2OC)c1,n,n,n,n,n,n
Cc1c(C(=O)Nc2cnccn2)oc2ccccc12,n,n,n,n,n,n
CCCCC(CC)CN1CN(CC(CC)CCCC)CC(C)(N)C1 (stereo not drawn),n,n,n,n,103,n
CCOC(=O)[C@]12CCCC=C1N(Cc1ccc(Cl)cc1Cl)C(=O)[C@H](CC(=O)NCCC(C)C)C2,x,n,n,n,x,x
O=C(Nc1cccc2ccccc12)c1ccc(F)cc1,n,n,n,n,n,n
CCCc1cc(=O)oc2cc(C)cc(OCC(=O)N3C[C@H]4C[C@@H](C3)c3cccc(=O)n3C4)c12,n,n,n,n,n,n
CCN(CC(=O)Nc1c(F)cccc1F)C(=O)c1ccccn1,n,n,n,n,n,n
O=C(CCc1ccccc1O)N/N=C/c1ccc(Sc2cccc3cccnc23)o1,n,n,109,n,n,n
Cc1ccc(C)c(C2=NNC(=O)CC2)c1,n,n,n,n,n,n
Cc1cc(NC(=O)COC(=O)C2CCN(S(=O)(=O)c3c(Cl)cccc3Cl)CC2)no1,n,n,92,x,n,n
CCOc1ccc(C(=O)COC(=O)CNC(=O)C2CCCCC2)cc1,n,n,n,n,n,n
SMILES,CF NFkB inh,HIF-2a block,TWEAK Fn14 block,TROY signal inh,Peg3 prom inh,KKLEB tox
CCC1CCCCN1C(=O)c1sc2ncnc(N(CC)CC)c2c1C (stereo not drawn),n,n,n,n,n,n
COC(=O)c1cc2c(=O)c3ccccc3oc2nc1/C=C/N(C)C,n,n,n,n,n,n
COc1ccc(C(=O)CCS(=O)(=O)c2ccc(C)cc2)cc1OC,n,n,n,n,59.2,n
CCO[C@@H]1OC(C(=O)N2CCCCCCC2)=C[C@H](c2ccc3c(c2)OCO3)[C@H]1CCCO,n,n,n,n,n,n
Cc1ccc(NC(=O)C2SC(=Nc3ccccc3)C(C(=O)Nc3ccc(Cl)cc3)=C2N)cc1 (stereo not drawn),n,n,n,n,n,n
CCc1ccc(CN(C)C(=O)c2cc(COc3cncc(Cl)c3)on2)cc1,n,n,n,n,n,n
O=C(C1CCCO1)N1CCN(C(=S)Nc2cc(F)cc(F)c2)CC1 (stereo not drawn),n,n,n,n,n,n
NC(=S)NN=C1c2ccccc2-c2c(F)c(F)c(F)c(F)c21,n,n,n,n,96,n
COc1cc(/C=C2/SC(=S)NC2=O)ccc1OS(=O)(=O)c1ccc(C)cc1,n,n,n,59,n,n
CCC(CC)C(=O)N(C)c1c(C)nc2c(OCc3ccc(Cl)cc3)cccn12,n,n,n,n,n,n
Cc1ccc(/C=C2/CNC/C(=C/c3ccc(C)cc3)C2=O)cc1,80,85,104,n,105,-63
O=C(O)CN1C(=O)/C(=C\c2ccccc2OCc2ccc(Cl)cc2)SC1=S,n,n,n,n,n,n
CCC(=O)Nc1ccc(NC(=O)c2oc3ccccc3c2C)cc1,n,62,n,n,n,n
CCOC(=O)c1[nH]c2ccc(F)cc2c1NC(=O)CN1CCN(C/C=C/c2ccccc2)CC1,n,n,n,n,65,n
CCOC(=O)C1CCN(S(=O)(=O)c2cccc3nonc23)CC1,n,n,n,n,n,n
C#CCOCCOCCOCCNc1nc(N2CCN(C(=O)[C@H]([C@@H](C)CC)n3cc(CCC(=O)O)nn3)CC2)nc(N2CCN(C(=O)[C@H](CCCCN)n3cc(CC(C)O)nn3)CC2)n1 (stereo partly drawn),n,n,n,n,n,n
CC(=O)c1c(C)oc2c1C(=O)c1ccccc1C2=O,86,n,n,n,n,n
Cc1ccccc1C(=O)NCC(=O)NCC1(N2CCOCC2)CCCCC1,n,n,n,n,n,n
O=C(COC(=O)c1c2c(nc3ccccc13)/C(=C\c1ccco1)CC2)NC1CCCC1,n,n,n,n,n,n
O=C(CCl)c1ccc(Cc2ncc(C(F)(F)F)cc2Cl)s1,n,n,n,n,61,n
COC(=O)C1=C(C)N(Cc2ccc(C)cc2)C(=O)/C1=C\c1cc(OC)c(OC)c(OC)c1,n,50.9,n,n,n,n
O=S(=O)(N(Cc1ccccc1)[C@H](CO)Cc1ccccc1)N(Cc1ccccc1)[C@H](CO)Cc1ccccc1,n,n,n,n,n,n
Cc1cccc2sc(NNC(=O)c3ccc(S(=O)(=O)N4CCCC(C)C4)cc3)nc12 (stereo not drawn),n,n,63,n,68,n
COCCCn1cc(CN2CC(N3CCN(Cc4ccccc4F)CC3)CS2(=O)=O)nn1 (stereo not drawn),x,n,n,n,x,x
CCOC(=O)[C@]12CCC=C1N(Cc1ccc3c(c1)OCO3)C(=O)[C@H](CC(=O)NCc1cccc(C(F)(F)F)c1)C2,x,n,n,n,x,x
Cc1ccc(C(=O)N2CCc3ccccc32)cc1NC(=O)c1ccco1,n,n,89,n,n,n
